Screening data: PubChem BioAssay, National Center for Advancing Translational Sciences (NCATS)
Pf growth 96h – Primary qHTS for delayed death inhibitors of the malarial parasite plastid, 96 hour incubation. P. falciparum luciferase reporter growth, 96 h. Potency, µM (top dose mostly 28.7 µM), for the others: at the highest dose activity change, negative = inhibition, most hits filed as inhibitors. hit rate 6.9% among 320,000; further: on the % scale 0 is the no-effect control and ±100 the full control effect
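Luminescence readout: decreased luciferase signal marks inhibited growth of reporter-expressing P. falciparum in infected red cells (2% hematocrit, 0.05% parasitemia final), exposed to compound two generations (96 h, 37 C, 5% CO2).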
AmpC no deterg – qHTS Inhibitors of AmpC Beta-Lactamase (assay without detergent) | AmpC nitrocefin hydrolysis, absorbance 480 nm, 0.0001% Triton | Potency, µM (doses to about 57.1 µM), for the others: at the top dose activity change, negative = inhibition, actives largely listed as inhibitors | hit rate 0.52% among 330,000 | AID 485341, 2010;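 further: plate controls were no compound for no effect and no enzyme for full effect; nearly all actives have a fitted effect of over 20% in size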
Target sequence (P00811 whole entry, looked up): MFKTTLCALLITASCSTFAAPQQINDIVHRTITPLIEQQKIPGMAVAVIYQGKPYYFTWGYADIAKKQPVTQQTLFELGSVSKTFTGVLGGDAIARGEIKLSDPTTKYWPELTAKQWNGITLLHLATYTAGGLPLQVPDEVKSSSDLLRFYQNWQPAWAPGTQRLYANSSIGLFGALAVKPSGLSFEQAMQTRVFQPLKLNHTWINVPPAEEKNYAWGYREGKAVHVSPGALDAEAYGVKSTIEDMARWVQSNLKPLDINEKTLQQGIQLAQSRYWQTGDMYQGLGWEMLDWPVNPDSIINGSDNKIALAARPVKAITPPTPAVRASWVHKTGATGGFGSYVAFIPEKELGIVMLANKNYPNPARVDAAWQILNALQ
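20 mM phosphate pH 7.0 + 0.01% (detergent screen) or 0.0001% Triton X-100; 5.3 nM AmpC reagent; cpd preinc 15 min RT; nitrocefin (800 uM stock) to start; A480 q20 s × 4 min; Activity was normalised to no-enzyme and no-compound control wells.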
Sm TGR inh – qHTS Assay for the Inhibitors of Schistosoma Mansoni Peroxiredoxins; purified TGR, DTNB reduction, TNB absorbance 405 nm; Potency, µM (doses to about 114 µM), without a hit: at the top dose activity change, negative = inhibition, usual class: inhibitors; hit rate 3% among 360,000; further: on the % scale 0 is the no-effect control and ±100 the full control effect; nearly all actives have a fitted effect of over 60% in size
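First, TGR (20 nM dispensed) and NADPH were mixed with compound. Second, a 15 min room-temperature incubation followed. Third, further NADPH and then DTNB were added to start the reaction. Finally, TNB absorbance was monitored kinetically.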
AmpC inh detg – qHTS Inhibitors of AmpC Beta-Lactamase (assay with detergent). Potency, µM (highest dose often 114 µM), for the others: at the highest dose activity change, negative = inhibition, most hits filed as inhibitors. hit rate 0.041% among 370,000. AmpC hydrolysis of nitrocefin, absorbance 480 nm, 0.01% Triton. P00811;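 further: 0% = no-compound wells and -100% = no-enzyme wells; nearly all actives have a fitted effect of over 25% in size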
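20 mM phosphate pH 7.0 + 0.01% (detergent screen) or 0.0001% Triton X-100; 5.3 nM AmpC reagent; cpd preinc 15 min RT; nitrocefin (800 uM stock) to start; A480 q20 s × 4 min; Activity was normalised to no-enzyme and no-compound control wells.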
SARS PLpro yeast – qHTS of Yeast-based Assay for SARS-CoV PLP | hit rate 0.19% among 330,000 | S. cerevisiae expressing SARS-CoV PLpro, growth rescue | AID 485353, 2010 | Potency, µM (titrated, usually from 32.9 µM), for inactives: top-dose activity, positive = growth rescue, actives largely listed as activators; calls by dose curve; further: 0% is about no effect; nearly all actives have a fitted effect of over 55% in size
Pf growth 48h – Primary qHTS for delayed death inhibitors of the malarial parasite plastid, 48 hour incubation; P. falciparum luciferase growth in erythrocytes, 48 h; Potency, µM (titrated, usually from 28.7 µM), inactives show at the top dose activity change, negative = inhibition, usual class: inhibitors; hit rate 5.9% among 310,000; further: on the % scale 0 is the no-effect control and ±100 the full control effect
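Cell-based growth assay: transgenic P. falciparum expressing firefly luciferase, cultured in red cells within RPMI 1640 containing 0.5% w/v Albumax, 24 mM bicarbonate and gentamycin. A drop in luciferase activity indicates inhibition.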
The depositor's hits bear a star; ? = inconclusive; . = no result shown; [ ] = dose if it differs, or a comment. In the library only some 12% were active in any assay of this set; here they are far more common. Unless noted, the call rests on the fitted dose curve; in most records, active means well fitted curve in the direction sought with a large enough effect; inconclusive means small, poorly fitted or top-dose-only effect, or another doubt; inactive means no such curve, though single readings can be large; an effect the other way counts as inactive or inconclusive. Potency means the concentration at half of the fitted maximal effect.

SMILES | Pf growth 96h | AmpC no deterg | Sm TGR inh | AmpC inh detg | SARS PLpro yeast | Pf growth 48h
COc1cccc(-c2nc(N3CC(C)CC(C)C3)c3ccccc3n2)c1O (centres undefined) | 13µM* | -2% | 2% | -9% | 6% | ?
COc1ccc(/C=C/C(=O)c2ccc(OC)cc2OC)c(OC)c1 | 3.7µM* | -13% | 8% | 6% | -4% | ?
Cc1ccc(N=C2NC(=O)/C(=C/c3cn(C)c4ccccc34)S2)cc1C | 4.7µM* | -38% | -4% | ? | 17% | ?
O=C(O)CCN1C(=O)C2C3c4ccccc4C(c4ccccc43)C2C1=O (centres undefined) | 23% | -5% | 0% | 0% | 3% | -6%
CC1(C(=O)N/N=C/c2ccccc2)CC1(Br)Br (centres undefined) | ? | -20% | 3%[57.1 µM] | -8% | -1% | 35%
COC(=O)C(C)NC(=S)N1CCN(c2c(F)cc3c(=O)c(C(=O)O)cn(C4CC4)c3c2OC)CC1C (centres undefined) | -14% | 53% | 5% | 3% | 0% | ?
Cc1nc(-c2coc3c(CN(C)C)c(O)ccc3c2=O)cs1 | -9% | -25% | 0% | 1% | -13% | .
O=C(O)CN1C(=O)/C(=C\c2cc(Br)ccc2OCc2ccc([N+](=O)[O-])cc2)SC1=S | ? | 20µM* | ? | -4% | 2% | -3%
O=C(NNC(=S)NC(=O)c1ccccc1)c1cccnc1 | ? | -15% | -17% | -9% | -9% | ?
Cc1scc(C(=O)N/N=C/c2ccc([N+](=O)[O-])o2)c1C | 1.7µM* | -29% | -29% | 5% | -9% | 4.1µM*
Cc1noc(C)c1C(=O)Nc1ccc(C#N)cc1 | 10% | -15% | 10% | ? | -1% | -18%
Cc1nc(-c2ccc(S(=O)(=O)N3CCCCCC3)cc2)cs1 | -3% | -33% | 4% | -11% | 17% | 7%
O=S(=O)(Nc1cccc(-c2ccc3nncn3n2)c1)c1cc(F)ccc1F | 0% | -12% | 7% | 0% | -6% | 37%
Cc1ccc2c(c1)c1c(c(=O)n(Cc3ccccc3)c(=O)n1CC(=O)Nc1ccccc1F)n2C | . | . | 0% | 3% | . | .
CC(=O)CC(=O)Nc1ccc(Nc2ccccc2)cc1 | 21% | -41% | -24% | -6% | 0% | -14%
CCC(C)(C)NC(=O)/C=C/c1cccs1 | 34% | -16% | -1% | 0% | 4% | 17%
COc1ccc(OC)c(Cc2nnc(CCC(=O)NCc3nc4ccccc4s3)o2)c1 | 7.4µM* | 106% | -8% | -6% | 0% | 0%
CCOC(=O)N1CCC(=NNc2ccnc3cc(Cl)ccc23)CC1 | 2.6µM* | -13% | ? | -6% | -5% | ?
CC1(N2CCCCC2)CC2(O)C(=[N+]1[O-])CCC/C2=N\O (centres undefined) | -8% | -21% | 50µM* | -12% | 2% | 9%
COc1ccc(C2NC(=O)c3sc(=S)n(-c4ccccc4)c3N2)cc1 (centres undefined) | . | -29% | 9% | 1% | 2% | ?
COc1ccc(CN2C(=O)N(c3ccc(F)cc3)C(=O)C2CC(=O)Nc2ccccc2)cc1 (centres undefined) | . | . | 0% | -9% | . | .
COc1cccc(CNc2ccc(N3CCCCC3)cc2)c1OC | -18% | -4% | 25µM* | 5% | -7% | 0.52µM*
O=C(CSc1nc2nn(-c3ccccc3)c(=O)c-2c2n1CCCCC2)Nc1ccccc1[N+](=O)[O-] | 6.6µM* | 17% | -2% | ? | 2% | ?
COc1ccc(CCC(=O)Nc2nc(C)c(C(=O)N(C)C)s2)cc1 | ? | 29% | -6% | -1% | -1% | 7.4µM*
